Sampled rows, rich in hits. Any-hit rate of the full collection: about 1.3%.
Vif-A3F inh: Vif-A3F binding inhibition. HeLa A3F-eYFP + Vif (tagged APOBEC3F with the HIV-1 protein that degrades it), YFP fluorescence increase. Potency, µM (highest dose often 46.1 µM). 0.2% of 390,000 active; note: nearly all actives have a fitted effect of over 65% in size
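Fluorescence increase (Ex 488/Em 500-530) after overnight compound treatment at 37 deg C flags inhibition of Vif-driven A3F-eYFP loss in stable HeLa A3F-eYFP/Vif cells seeded overnight beforehand.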
12-LOX inh: ALOX12 (human) lipoxygenase inhibition; P18054; purified 12hLO, xylenol orange hydroperoxide absorbance; Potency, µM (highest dose often 108 µM), hits mostly inhibitors; 1.1% of 580,000 active
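Purified human 12hLO (150 nM final) in 25 mM Hepes, 0.01% Triton X-100, pH 7.0 was preincubated 15 min at room temperature with compound. Then 40 uM arachidonic acid was added, 30 min. Hydroperoxide was read by Fe-XO absorbance ratio 573/405 nm.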
GRP78 ERSR act: inducers of ER stress response in human glioma cells. U87-MG GRP78 promoter luciferase reporter, 16 h. Potency, µM, most hits filed as activators. 0.02% of 420,000 active; note: series mostly up to about 76 µM; nearly all actives have a fitted effect of over 35% in size
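ERSR induction read as luciferase luminescence (Bright-Glo, 10 min at room temperature) in stably transfected human U87-MG glioma cells exposed to compounds for 16 h, using GRP78 as sensor.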
Vif-APOBEC3G blk: Vif-A3G binding inhibition. Q9HC16. HeLa A3G-eYFP + Vif (tagged APOBEC3G with the HIV-1 protein that degrades it), YFP fluorescence, overnight. Potency, µM (highest dose often 46.1 µM), actives largely listed as inhibitors. 0.076% of 410,000 active. AID 602310; note: nearly all actives have a fitted effect of over 60% in size
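Read-out is eYFP fluorescence (Ex 488/Em 500-530) from Vif-expressing HeLa A3G-eYFP cells; more signal means A3G escaped Vif-mediated degradation. Cells plated overnight, compound pinned in, incubated overnight at 37 deg C.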
TRPML1 agonist: human mucolipin-1 channel agonism; TRPML1-expressing cells, Ca2+ dye fluorescence, FDSS; Q9GZU1; activation, % (concentration not given with the values); 0.12% of 410,000 active; in the data active = activation above about 50%; inconclusive = mostly about 30% to 49%
Target sequence (Q9GZU1 whole entry, looked up): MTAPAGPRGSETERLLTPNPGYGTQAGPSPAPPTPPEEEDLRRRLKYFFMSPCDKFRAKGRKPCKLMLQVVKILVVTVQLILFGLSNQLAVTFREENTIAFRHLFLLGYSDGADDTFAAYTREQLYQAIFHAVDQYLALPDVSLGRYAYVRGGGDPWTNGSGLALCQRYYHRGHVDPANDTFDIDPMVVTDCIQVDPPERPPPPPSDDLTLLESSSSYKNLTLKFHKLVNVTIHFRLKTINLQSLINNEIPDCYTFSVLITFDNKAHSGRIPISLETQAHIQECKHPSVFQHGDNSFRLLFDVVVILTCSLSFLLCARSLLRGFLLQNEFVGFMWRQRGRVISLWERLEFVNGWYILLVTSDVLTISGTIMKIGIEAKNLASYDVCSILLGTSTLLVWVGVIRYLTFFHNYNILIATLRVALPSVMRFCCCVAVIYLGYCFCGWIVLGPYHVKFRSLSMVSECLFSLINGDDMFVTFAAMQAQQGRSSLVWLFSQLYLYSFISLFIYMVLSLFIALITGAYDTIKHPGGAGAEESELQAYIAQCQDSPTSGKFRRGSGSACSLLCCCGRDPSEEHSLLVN
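TRPML1-DL cells, Tet-induced overnight (~16 h, 37 degrees C), loaded 45-90 min at room temperature with Ca8 no-wash calcium dye plus quencher. FDSS fluorescence: 10 s baseline, compound pin-transfer, 110 s agonist read, then EC80 54-4 (4uM final) and 110 s antagonist read.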
TRPML1 blocker: blocks the human TRPML1 channel | Q9GZU1 | TRPML1-inducible cells, Ca2+ dye fluorescence, FDSS; active compounds read low; inhibition of EC80 agonist-evoked calcium signal | activity change, negative = inhibition, % (no concentration beside the values) | 0.02% of 390,000 active | AID 624415; in the data active = activity change below about -50%; inconclusive = between about -30% and that limit;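 note: stimulus is agonist 54-4 at its EC80 concentration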
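Tet-induced TRPML1-DL cells loaded with Ca8 no-wash calcium dye were read kinetically on FDSS. Compound addition was followed by EC80 agonist 54-4 (4 uM final); inhibition was read over 110 s.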
A number is an active result; i = inactive; ? = inconclusive; nt = no result shown; [ ] = remark or other dose. Unless noted, calls come from the whole dose curve; as a rule, active = well fitted curve in the direction sought with a large enough effect; inconclusive = small, poorly fitted or top-dose-only effect, or another doubt; inactive = no such curve, though single readings can be large; an effect the other way counts as inactive or inconclusive.

SMILES	Vif-A3F inh	12-LOX inh	GRP78 ERSR act	Vif-APOBEC3G blk	TRPML1 agonist	TRPML1 blocker
CCOC(=O)c1cc2cc(C(=O)O)ccc2[nH]1	nt	16µM	nt	nt	nt	nt
COCCn1cc2c3c(cccc31)CN(C(=O)c1cc(F)ccc1Cl)CC2	nt	25.1µM	nt	nt	nt	nt
S=C(Nc1ccccn1)Nc1ccccc1Cl	?	35.5µM	?	i	i	i
NCc1ccc(CN2CCc3ccccc32)cc1	nt	i	nt	nt	nt	nt
CN(C)CCNC(=O)C(=O)Nc1cccc(N2CCCS2(=O)=O)c1	nt	i	nt	nt	nt	nt
S=c1[nH]c(-c2ccccc2)cn1/N=C/c1ccc(Br)cc1	i	39.8µM	i	i	i	i
Clc1ccccc1N/N=C/c1ccc2c(c1)OCO2	i	35.5µM	i	i	i	i
COc1cc(NC(=O)Cn2c(C)nc3c(sc4cccc(F)c43)c2=O)cc(OC)c1OC	nt	i	nt	nt	nt	nt
CCC(=O)/C=C1/Sc2ccccc2N1CC	i	i	i	i	i	i
CCN1C(=O)N[C@@H](c2ccc(Br)cc2)C(C(C)=O)=C1C	i	i	i	i	i	i
COc1cc(-c2nnc(COc3nncc4ccccc34)o2)cc(OC)c1OC	nt	i	nt	nt	nt	nt
CCc1ccc(C(=O)N(Cc2ccco2)C2CC2)o1	nt	i	nt	nt	nt	nt
CC1(c2ccccc2)N(Cc2ccccc2C#N)C(=O)OC12CCN(Cc1c[nH]c3ccccc13)CC2 (stereo not drawn)	nt	32µM	nt	nt	nt	nt
O=c1c2ccc(F)cc2sn1-c1ccccc1	i	0.35µM	i	i	i	i
Cc1ccc(-n2sc3cc(F)ccc3c2=O)c(C)c1	?	0.4µM	i	?	i	i
COc1ccc(C(=O)NC2CCCc3ccccc32)cc1OC1CCN(C(C)=O)CC1 (stereo not drawn)	i	i	i	i	i	-54
O=C(c1ccco1)N1CCC(C(=O)N2CCN(C(=O)c3ccco3)CC2)CC1	nt	i	nt	nt	nt	nt
CCCN1CCc2c(sc(NC(=O)c3ccc(S(=O)(=O)N(C)c4ccccc4)cc3)c2C(=O)NC)C1	?	?	i	22.4µM	i	i
CCC(=O)NC(=S)Nc1cccc(Cl)c1N1CCCC1	10µM	i	i	i	i	i
CC(=O)Nc1ccc(-c2csc(NC(C)C)n2)c(F)c1	nt	i	nt	nt	nt	nt
O=Cc1ccc(-c2nc3ccccc3s2)o1	i	i	i	i	i	i
CCOc1ccc(/C=C/C(=O)c2ccccc2)cc1OC	i	i	?	i	i	i
O=C1CCCC2=C1C(c1ccc(F)cc1)c1c(nc(SCc3ccccc3F)[nH]c1=O)N2 (stereo not drawn)	nt	i	nt	nt	nt	nt
COc1ccc(/C=C2\CC/C(=C\c3ccc(OC)cc3OC)C2=O)c(OC)c1	8.91µM	i	i	i	?	i
O=C(O)c1ccccc1N/N=C/c1cc(Br)cc(Br)c1O	i	44.7µM	i	?	i	i
SMILES	Vif-A3F inh	12-LOX inh	GRP78 ERSR act	Vif-APOBEC3G blk	TRPML1 agonist	TRPML1 blocker
CC(C)NC(=O)N[C@H]1CCN2C(=O)c3cc(-c4ccc(F)cc4F)ccc3NC(=O)[C@H]12	nt	i	nt	nt	nt	nt
CCOC(=O)/C(=C\C=C1/Sc2ccccc2N1CC)C(C)=O	i	?	i	?	88.8	i
CCN1C(=O)[C@@H]2[C@@H](c3ccc(SC4CCCCC4)cc3)N3CCCC[C@@]3(C(=O)OC)[C@@H]2C1=O	i	39.8µM	i	?	i	i
CC1=NOC(=O)/C1=C/c1ccc(O)cc1	i	15.8µM	i	i	i	i
O=C1NC(=Nc2cccnc2)S/C1=C\c1cccc(F)c1	i	i	i	i	i	i
OCCN1CCN(c2nc(NCc3ccco3)c3ccccc3n2)CC1	i	?	i	i	i	i
C#CCNC[C@@H]1C=C(C)[C@H](Cc2nnc(-c3ccccc3F)o2)C[C@H]1C(C)C	nt	i	nt	nt	nt	nt
ClCC1NCC(c2ccccc2Cl)c2c1[nH]c1ccccc21 (stereo not drawn)	22.4µM	?	i	?	i	i
Clc1ccccc1C1(c2ccnc(NCCc3cccnc3)n2)CCNCC1	nt	20µM	nt	nt	nt	nt
COc1cccc(CN2CCN3C(C(=O)Nc4ccccc4)=COC3=NC2=O)c1	nt	i	nt	nt	nt	nt
CCOC(=O)c1oc2ccccc2c1CN1CCCCC1	i	i	i	i	i	i
COc1cc(/C=C2\SC(=Nc3cccnc3)NC2=O)cc(OC)c1OC	25.1µM	i	i	?	i	i
C/C(=C\C(=O)c1ccc(Br)cc1)NCc1ccc2c(c1)OCO2	i	i	i	i	i	i
Cc1cc(C)c2c(CN3CCCCC3)cc(=O)oc2c1	i	i	i	i	i	i
CCOc1cc(/C=C2\C(=O)ON=C2c2ccccc2)cc(Br)c1O	i	22.4µM	i	i	i	i
